S-ASM inh: Inhibitors of Secretory Acid Sphingomyelinase (S-ASM): qHTS. 340,000 compounds, 0.006% hits. Sphingomyelin phosphodiesterase (Homo sapiens), P17405. AID 504937, 2011. Potency, µM (titrated, usually from 57.5 µM), actives largely listed as inhibitors. placental ASM, HMU-PC fluorogenic substrate, 60 min
Target sequence (P17405 47-631 limits assumed): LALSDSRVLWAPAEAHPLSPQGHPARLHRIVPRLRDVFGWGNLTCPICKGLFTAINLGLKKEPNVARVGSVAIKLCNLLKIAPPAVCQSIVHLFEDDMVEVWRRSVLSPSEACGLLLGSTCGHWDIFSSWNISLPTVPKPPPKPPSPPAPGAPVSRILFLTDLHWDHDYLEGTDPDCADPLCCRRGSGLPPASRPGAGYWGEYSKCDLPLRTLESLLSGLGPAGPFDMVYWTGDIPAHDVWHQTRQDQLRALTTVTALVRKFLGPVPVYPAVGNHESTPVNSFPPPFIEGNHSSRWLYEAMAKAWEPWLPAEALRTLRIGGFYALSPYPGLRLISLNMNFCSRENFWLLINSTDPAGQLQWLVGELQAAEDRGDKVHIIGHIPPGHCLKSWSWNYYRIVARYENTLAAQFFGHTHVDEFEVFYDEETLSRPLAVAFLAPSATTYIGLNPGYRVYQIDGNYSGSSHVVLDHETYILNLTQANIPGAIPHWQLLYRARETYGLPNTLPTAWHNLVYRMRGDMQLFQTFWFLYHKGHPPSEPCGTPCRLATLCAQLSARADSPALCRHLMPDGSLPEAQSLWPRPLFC
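Steps: dispense placental human ASM, pin compound, wait 10 min at room temperature, add HMU-PC0 substrate at 9 uM final, incubate 60 min at 37 °C, add stop solution raising pH to 10, read fluorescence.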
IL-1B inflam inh: qHTS for Inhibitors of Inflammasome Signaling: IL-1-beta AlphaLISA Primary Screen; 360,000 compounds, 4.7% hits; AID 743279, 2014; THP-1 LPS/ATP IL-1B secretion, AlphaLISA, 16 h; active compounds read low; activity change, % at 57.5 µM; in the data active = activity change below about -50%; inconclusive = mostly about -30% to -49%
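THP-1 cells pretreated 1 hr with compounds (up to 57.5 uM final), then stimulated with LPS (250 ng/mL final) plus ATP (1.25 mM final); secreted IL-1B measured by AlphaLISA after 16 hr, decreased signal indicating inhibition.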
HepG2 tox: qHTS for Inhibitors of TGF-b: Cytotox Counterscreen. HepG2 CAGA-GFP viability, ATP luminescence, 18 h. Potency, µM (highest dose often 46.1 µM), usual class: cytotoxic. 410,000 compounds, 0.76% hits
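CellTiter-Glo luminescence gave cytotoxicity after 18 hours at 37 degrees C. The cells were HepG2 CAGA-GFP in 1% FBS DMEM, stimulated with 500 pg/mL TGF-beta after compound addition. %Activity was normalised to no-cell wells (complete cell-killing) and DMSO (no toxicity), and curves were fitted and classified.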
TDP1 cell CPT: qHTS for Inhibitors of human tyrosyl-DNA phosphodiesterase 1 (TDP1): qHTS in cells in presence of CPT. chicken DT40 Tdp1-/-;hTDP1 cells + 20 nM CPT, ATP luminescence, 48 h. Potency, µM (top dose mostly 46.2 µM), usual class: inhibitors. 420,000 compounds, 12% hits. AID 686979, 2013; note: nearly all actives have a fitted effect of over 55% in size
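Cell growth measured by CellTiter-Glo luminescence after a minimum 48 h, 37 C compound exposure with 20 nM CPT in Tdp1-knockout DT40 cells stably expressing hTDP1, seeded 400/well; qHTS titration format.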
DT40 TDP1 no CPT: qHTS for Inhibitors of human tyrosyl-DNA phosphodiesterase 1 (TDP1): qHTS in cells in absence of CPT | DT40 Tdp1-/- hTDP1 cells, no CPT, ATP luminescence, 48 h | AID 686978, 2013 | Potency, µM (doses to about 46.2 µM), most hits filed as inhibitors | 420,000 compounds, 15% hits; note: nearly all actives have a fitted effect of over 55% in size
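Growth kinetics read by CellTiter-Glo luminescence after ≥48 hr at 37 °C. Cells: DT40 Tdp1-/- stably carrying human TDP1, 400 per well, compound exposure in the absence of CPT (DMSO vehicle).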
TGFb SMAD3 inh: qHTS for Inhibitors of TGF-b; HepG2 CAGA-GFP TGF-b/SMAD3 reporter, GFP fluorescence, 18 h; TGF-beta stimulated, 500 pg/mL final; AID 588855, 2011; 410,000 compounds, 1.2% hits; Potency, µM (top dose mostly 46.1 µM), actives largely listed as inhibitors; note: nearly all actives have a fitted effect of over 65% in size
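Using HEPG2 CAGA-GFP reporter cells at 1000 cells/well, we pinned test compounds, stimulated with recombinant TGF-beta (500 pg/mL final) and measured total well GFP after 18 h.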
A number is an active result; 0 = inactive; ? = inconclusive; - = not tested or not shown. A selection: hits, their analogues and other compounds. The true share with any hit is near 19%. Unless noted, calls come from the whole dose curve; as a rule, active = well fitted curve in the direction sought with a large enough effect; inconclusive = small, poorly fitted or top-dose-only effect, or another doubt; inactive = no such curve, though single readings can be large; an effect the other way counts as inactive or inconclusive.

SMILES	S-ASM inh	IL-1B inflam inh	HepG2 tox	TDP1 cell CPT	DT40 TDP1 no CPT	TGFb SMAD3 inh
CC(O)[C@H]1CC[C@H]2[C@@H]3CC[C@@H]4C[C@@H](O)CC[C@]4(C)[C@H]3CC[C@]12C (stereo not given in full)	-	-	-	0	0	-
COc1cc(C)c(Br)cc1S(=O)(=O)NCc1ccncc1	0	0	0	10µM	9.2µM	0
CCOC(=O)C1(C)CCN1C(=O)c1cc(-c2ccc(Cl)cc2)oc1C (stereo not given)	-	-103	0	18µM	5.2µM	0
O=c1cc(CN2CCc3ccccc3C2)nc2sccn12	0	0	0	0	0	0
CSc1cccc(NC(=O)C2CCN(S(=O)(=O)c3ccc4c(c3)CCCN4C(=O)C3CCC3)CC2)c1	-	-	0	?	12µM	0
CC(O)(c1ccccc1)c1nc(-c2cccc(C#N)c2)cs1 (stereo not given)	-	0	0	?	?	0
CC(=O)c1cc2c(cc1NC(=O)C1CN(C(C)=O)c3ccccc3O1)OCO2 (stereo not given)	0	0	0	15µM	21µM	?
COC(=O)N/N=C(C)/C=C/c1ccccc1	0	0	0	0	0	0
CC(C)OCCCNC(=O)CCCn1c(=O)[nH]c2ccsc2c1=O	-	-	0	0	0	0
CCOC(=O)c1oc2ccc(S(=O)(=O)n3nc(-c4ccc(OC)cc4)cc3N)cc2c1C	0	0	0	2.91µM	2.91µM	0
O=C(Nc1cccc(F)c1)c1cnc2sc(N3CCCC3)nn2c1=O	-	-	0	2.3µM	3.3µM	0
CC(C)[C@H](NC(=O)[C@@H]1CSC2c3ccccc3C(=O)N21)C(=O)NC1CCCCC1 (stereo not given in full)	0	0	0	?	?	0
COc1ccccc1NS(=O)(=O)c1cc(NC(=O)c2ccccc2[N+](=O)[O-])ccc1N1CCOCC1	0	0	0	?	?	0
Cc1ccc2ccc3cccnc3c2n1	0	0	0	0.92µM	1µM	0
CCN(CC(=O)Nc1c(F)cccc1F)C(=O)c1nn(C)c(=O)c2ccccc12	0	0	0	0	0	0
CC12CCC(=O)N1C(C(=O)N1CCN(S(=O)(=O)c3cccc(Cl)c3)CC1)CS2 (stereo not given)	0	0	0	0	0	0
COc1ccc(OC)c(-c2cnc(OC(C)(C)C)nc2OC(C)(C)C)c1	0	0	0	21µM	8.2µM	?
CCOC(=O)c1cc(-c2ccc(OC)cc2)n(CCC(=O)Nc2cccc(C(C)=O)c2)c1C	-	-	0	16µM	15µM	0
CC1CCc2[nH]c3ccc(C(=O)N(C)CC(=O)Nc4ccccc4Cl)cc3c2C1 (stereo not given)	0	0	0	?	15µM	0
COc1ccc2c(c1)C(=O)N(c1ccc(C)cc1C)C(=O)C2	0	0	0	13µM	20.6µM	0
Cc1ccc(CN(Cc2ccccn2)C(=O)Nc2c(F)cccc2F)cc1	0	?	0	?	0	0
CCCN(CCC)CCCNC(=O)c1cc2cc3ccc(Cl)cc3nc2o1	0	0	0	?	?	0
COc1cccc(OCC(=O)N(Cc2nc(-c3ccc(Cl)cc3)no2)C(C)C)c1	0	0	0	8.2µM	23µM	?
CCOC(=O)CCCCCCCCCCCCC1C=CCC1 (stereo not given)	-	-	-	0	0	-
O=C(Nc1ccccc1)N(O)c1ccc(Cl)cc1	0	0	0	18µM	29µM	0
CCOc1ccc(OCC)c(NC(=O)CN(C)S(=O)(=O)c2ccc3c(c2)CCCC(=O)N3)c1	-	-	0	-	-	0
Brc1ccccc1OCCCCn1cnc2ccccc21	0	-84	0	4.1µM	10µM	0
Cc1cc(/C=C2/C(=O)NN(c3ccccc3)C2=O)c(C)n1-c1ccc(O)cc1	0	0	0	?	18µM	0
Cc1cc(NC(=O)c2cccs2)ncc1NC(=O)C(C)C	0	0	0	0	0	0
CC(NC(=O)c1cn(C)c2ccc(S(=O)(=O)N3CCCC3)cc2c1=O)c1ccccc1 (stereo not given)	0	0	0	?	0	0

Compound activity: PubChem BioAssay, National Center for Advancing Translational Sciences (NCATS)
